Laboratory results as given in PubChem BioAssay AID1159554 (Broad Institute, 2015).
Screen size: about 94,000 compounds; about 2,100 (2.2%) were called active. The list comes from a sample in which actives are over-represented; it also holds similar structures and randomly drawn compounds. Unmarked numbers belong to inactive results. Cut-off read from the data, not from the text of the source: active = activity change below about -80%; inconclusive = no clear call, values can overlap the other calls; inactive = above that.

Assay: Dd2 malaria parasite growth inhibition – SYBR Green fluorescence, single dose replicates, primary screen (AID 1159554)
Conditions: P. falciparum Dd2 growth, 72 h, at 10 µM, active compounds read low

Structure (SMILES) | activity change
COc1ccc2c3c(n(C)c2c1)[C@H](CO)N(CC1CCCCC1)CC31CCN(Cc2nccs2)CC1 | -91% (active)
COc1ccc2c3c(n(C)c2c1)[C@H](CO)N(Cc1ccccc1F)CC31CN(C(=O)C2CCC2)C1 | -14.5%
C/C=C/c1ccc([C@@H]2[C@H](CO)N(S(=O)(=O)Cc3ccccc3)C23CN(C(=O)C2CCOCC2)C3)cc1 | -52%
CC(=O)N1[C@H](CO)[C@H](c2ccccc2)C12CN(C(=O)c1ccccn1)C2 | -28.2%
O=C(Nc1ccc(F)cc1)N[C@H]1C=C[C@@H](CC(=O)N2CCOCC2)O[C@H]1CO | -16.7%
CCC(=O)N1CCC2(CC1)CN(Cc1cccc(Cl)c1)[C@@H](CO)c1c2c2ccc(OC)cc2n1C | -75.9%
COc1ccc2c3c(n(C)c2c1)[C@H](CO)N(Cc1cccnc1)CC31CCN(Cc2cccnc2)CC1 | -77.6%
C[C@@H]1CN([C@@H](C)CO)C(=O)c2cccc(NC(=O)c3cnccn3)c2O[C@H]1CN(C)Cc1ccc(C(=O)O)cc1 | -5.79%
CCC(=O)N1CCC2(CC1)CN(Cc1cccc(OC)c1)[C@@H](CO)c1[nH]c3cc(OC)ccc3c12 | -89.5% (active)
CN(C)CC#Cc1ccc([C@@H]2[C@H](CO)N3CCCCN(C(=O)Nc4ccc(F)cc4)C[C@@H]23)cc1 | -18.7%
CC(C)(C)[S@](=O)N1Cc2cc(C(=O)N3CCCCC3)nc(-c3cccc(Br)c3)c2[C@@H]1CCO | -2.81%
O=C(NCCN1CCCCC1)[C@@H]1N[C@@H]2c3ccc(-c4ccccc4)c(=O)n3C[C@@H]2[C@H]1CO | 50.6%
CCCNC(=O)[C@@H]1[C@@H](CO)[C@@H]2Cn3c(ccc(-c4ccccc4F)c3=O)[C@H]1N2CC1CC1 | 4.78%
C[C@@H]1CCCCO[C@@H](CN(C)Cc2ccc(C(F)(F)F)cc2)[C@@H](C)CN([C@H](C)CO)C(=O)c2cc(NC(=O)Nc3ccccc3)ccc2O1 | 74.5%
O=C(CC1CC1)N1CC[C@@H]2[C@@H](CO)Nc3ccc(-c4ccccc4)cc3[C@@H]21 | 4.83%
COc1ccc(C#Cc2ccc3c(c2)O[C@@H](CN(C)C(=O)Nc2cccc(OC)c2)[C@H](C)CN([C@H](C)CO)S3(=O)=O)cc1 | -89.8% (active)
COc1cccc(-c2cn(CC[C@@H]3CC[C@@H](NC(C)=O)[C@@H](CO)O3)nn2)c1 | -3.98%
CCC(=O)N(C)C[C@H]1Oc2cc(/C=C/c3ccccc3)ccc2S(=O)(=O)N([C@H](C)CO)C[C@H]1C | -20.8%
CCC(=O)N1CC2(C1)CN(Cc1cc(F)ccc1F)[C@@H](CO)c1[nH]c3cc(OC)ccc3c12 | -89.9% (active)
N#C[C@@H]1[C@H](c2ccccc2-c2ccccc2)[C@H](CO)N1c1ncc(-c2ccccc2)s1 | -4.56%
CC(C)CC#Cc1ccc([C@@H]2[C@@H](CO)N3C(=O)CN(C(=O)Nc4ccc(F)cc4)C[C@H]23)cc1 | -28.4%

Structure (SMILES) | activity change
C[C@H]1CN([C@@H](C)CO)C(=O)c2cc(/C=C/c3ccccc3)cnc2O[C@@H]1CN(C)C(=O)NC1CCCCC1 | -82.8% (active)
CO[C@H]1CN(C)C(=O)c2ccc(NC(C)=O)cc2OC[C@@H](C)NC[C@H]1C | 19.5%
COC(=O)C[C@H]1CC[C@@H]2[C@@H](COc3ccc(NC(=O)Nc4ccc(Cl)cc4)cc3C(=O)N2C)O1 | 9.95%
CCS(=O)(=O)N1CC2(CN(Cc3cc(F)ccc3F)[C@@H](CO)c3c2c2ccc(OC)cc2n3C)C1 | -72.9%
C[C@@H]1CCCCO[C@H](CN(C)CC2CCCCC2)[C@H](C)CN([C@H](C)CO)C(=O)c2cc(NC(=O)Nc3ccc(F)cc3)ccc2O1 | -79.8%
Cc1ccc(S(=O)(=O)N(C)C[C@@H]2Oc3cc(C4=CCCC4)ccc3S(=O)(=O)N([C@@H](C)CO)C[C@@H]2C)cc1 | -71.1%
CN1c2ccc(C3=CCCCC3)cc2[C@@H]2[C@@H](CCN2C(=O)Nc2cc(F)ccc2F)[C@@H]1CO | -41.1%
COc1ccc2c3c([nH]c2c1)[C@@H](CO)N(Cc1ccccc1)CC31CCN(Cc2cncnc2)CC1 | -91.1% (active)
Cc1noc(C)c1S(=O)(=O)N(C)C[C@@H]1OCCCC[C@@H](C)Oc2ccc(NS(=O)(=O)c3ccccc3)cc2C(=O)N([C@H](C)CO)C[C@@H]1C | -10.1%
C[C@H](CO)N1C[C@H](C)[C@@H](CN(C)CC2CC2)Oc2ccc(NC(=O)Nc3ccccc3)cc2CC1=O | -83.5% (active)
C[C@H](CO)N1C[C@H](C)[C@@H](CN(C)C(=O)C2CC2)Oc2cc(C#CC3CC3)ccc2S1(=O)=O | -9.49%
C[C@H]1CN([C@@H](C)CO)S(=O)(=O)c2ccc(C#Cc3cccnc3)cc2O[C@H]1CN(C)C(=O)CN(C)C | -40.6%
C[C@@H]1CCCCO[C@H](CN(C)C(=O)Nc2ccccc2)[C@H](C)CN([C@H](C)CO)C(=O)c2cc(NC(=O)Nc3ccccc3)ccc2O1 | -88.7% (active)
CCS(=O)(=O)N1[C@H](CO)[C@@H](c2ccccc2)C12CN(C(=O)c1ccccc1F)C2 | -5.45%
C[C@H]1CCCCO[C@H](CN(C)S(=O)(=O)c2ccc(F)cc2)[C@@H](C)CN([C@@H](C)CO)C(=O)c2cc(NS(=O)(=O)c3cn(C)cn3)ccc2O1 | 9.89%
Cc1ccc(S(=O)(=O)Nc2ccc3c(c2)C(=O)N([C@H](C)CO)C[C@H](C)[C@@H](CN(C)C(=O)Nc2ccc4c(c2)OCO4)OCCCC[C@@H](C)O3)cc1 | -34.5%
COc1ccc2c3c([nH]c2c1)[C@@H](CO)N(C(=O)c1ccccc1)CC31CCN(Cc2cccnc2)CC1 | -47.6%
COc1ccc2c3c([nH]c2c1)[C@H](CO)N(S(=O)(=O)c1cn(C)cn1)CC31CCN(CC2CC2)CC1 | 1.53%
COc1ccc(S(=O)(=O)N(C)C[C@@H]2OCc3ccccc3-c3ccccc3C(=O)N([C@@H](C)CO)C[C@@H]2C)cc1 | -71.4%
COc1ccc2c3c([nH]c2c1)[C@@H](CO)N(C(=O)Cc1ccccc1)CC31CCN(C)CC1 | -55.8%
COCC(=O)N1CC2(C1)CN(Cc1ccccc1F)[C@@H](CO)c1[nH]c3cc(OC)ccc3c12 | -88.4% (active)

Structure (SMILES) | activity change
COc1ccc2c3c([nH]c2c1)[C@H](CO)N(C(=O)Nc1ccc(F)cc1)CC31CCN(C(=O)c2ccccn2)CC1 | -79.3%
O=C1CN(Cc2ccc(F)cc2)C[C@H]2[C@@H](c3ccc(Br)cc3)[C@H](CO)N12 | -35.6%
COc1ccccc1S(=O)(=O)N1C[C@@H](O)COC[C@H]2O[C@H](CC(=O)O)CC[C@@H]21 | -3.23%
CCS(=O)(=O)N1CC(=O)N2[C@H](CO)[C@@H](c3ccc(C#CC4CCCC4)cc3)[C@@H]2C1 | -15.8%
C[C@@H]1CN([C@H](C)CO)C(=O)c2cccc(NC(=O)Nc3cccc4ccccc34)c2O[C@@H]1CN(C)C(=O)Nc1ccc(F)cc1 | -95.3% (active)
C[C@H]1CCCCO[C@@H](CN(C)C(=O)c2ccccc2)[C@@H](C)CN([C@@H](C)CO)C(=O)c2cc(NS(=O)(=O)c3cccs3)ccc2O1 | -57.2%
C[C@H]1CN([C@@H](C)CO)C(=O)c2ccccc2-c2ccccc2CO[C@H]1CN(C)C(=O)Nc1ccc(-c2ccccc2)cc1 | -74.8%
COc1ccc2c3c([nH]c2c1)[C@H](CO)N(Cc1ccc(F)cc1)CC31CCN(Cc2ccccn2)CC1 | -89.5% (active)
C[C@@H]1CN([C@H](C)CO)S(=O)(=O)c2ccc(C3=CCCC3)cc2O[C@H]1CN(C)C(=O)Nc1ccc2c(c1)OCO2 | -57.4%
C[C@H](CO)N1C[C@H](C)[C@@H](CN(C)C(=O)Cc2cccnc2)Oc2ncc(-c3ccncc3)cc2C1=O | 14.1%
Cc1ccc(S(=O)(=O)Nc2ccc3c(c2)CC(=O)N([C@@H](C)CO)C[C@H](C)[C@H](CN(C)Cc2ccccc2)O3)cc1 | -4.27%
CCC(=O)N1CCC2(CC1)CN(Cc1ccc(Cl)cc1)[C@@H](CO)c1[nH]c3cc(OC)ccc3c12 | -90.6% (active)
Cc1ccccc1S(=O)(=O)N1[C@@H](C#N)[C@H](c2ccccc2)[C@@H]1CO | 20.4%
C[C@H]1CN([C@@H](C)CO)C(=O)c2c(c3ccccc3n2C)-c2ccccc2CO[C@H]1CN(C)S(=O)(=O)c1ccc(C#N)cc1 | -85.2% (active)
COc1ccc2c3c(n(C)c2c1)[C@@H](CO)N(CC1CC1)CC31CN(C(=O)c2cccc(F)c2)C1 | -33.2%
C[C@H](CO)N1C[C@H](C)[C@@H](CN(C)CC2CCCCC2)Oc2ccc(NS(=O)(=O)c3cccs3)cc2CC1=O | -7.92%
COc1ccc(NC(=O)Nc2cccc3c2O[C@@H](CN(C)C(=O)NC(C)C)[C@H](C)CN([C@H](C)CO)C3=O)cc1 | -26.3%
CC(C)NC(=O)Nc1ccc2c(c1)CC(=O)N([C@H](C)CO)C[C@@H](C)[C@@H](CN(C)Cc1ccc(C(=O)Nc3ccccc3N)cc1)O2 | -49.7%
Cc1noc(C)c1NC(=O)N(C)C[C@@H]1Oc2c(NC(=O)CCCCCC(=O)Nc3ccccc3N)cccc2C(=O)N([C@H](C)CO)C[C@@H]1C | 20.3%
CCNC(=O)C[C@@H]1CC[C@H]2[C@@H](COc3ccc(NC(=O)Cc4cccs4)cc3C(=O)N2C)O1 | 3.93%
